# PAFAH2 inh – PAFAH2 (human) inhibition; actives 0.99% (n = 340,000); AID 492956; inhibition, % at 3.39 µM; recombinant PAFAH2, FP-rhodamine activity probe, fluorescence polarization;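 active = inhibition above the mean over all tested compounds plus 3 SD, cut at about 30% in these data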;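 also: inhibitors block probe labeling of enzyme so polarization drops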
# PAFAH1B3 FP inh – blocks human PAF acetylhydrolase 1B catalytic subunit 3; actives 0.28% (n = 340,000); recombinant PAFAH1B3, FP-rhodamine probe, fluorescence polarization; Q15102; inhibition, % at 3.39 µM;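 active = inhibition above the screen-wide average of all tested compounds plus 3 SD, cut at about 25% in these data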
# Target sequence (Q15102 whole entry, looked up): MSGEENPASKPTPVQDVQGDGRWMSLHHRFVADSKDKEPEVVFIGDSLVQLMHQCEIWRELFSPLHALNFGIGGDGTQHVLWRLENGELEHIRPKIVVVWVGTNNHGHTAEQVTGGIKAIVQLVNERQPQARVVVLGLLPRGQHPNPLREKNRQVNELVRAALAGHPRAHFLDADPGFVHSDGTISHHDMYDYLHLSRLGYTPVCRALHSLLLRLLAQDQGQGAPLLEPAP
# rCAG RNA binder – binds r(CAG) RNA repeats; inhibition, % at 3 µM; r(CAG) RNA repeat, TO-PRO-1 dye displacement fluorescence; actives 1.3% (n = 370,000);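 active = inhibition above the plate cutoff, the mean of all test compounds on that plate plus 3 SD, cut at about 35% in these data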;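 also: higher means more dye released from RNA so lower well fluorescence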
# PAFAH1B2 FP inh – PAFAH1B2 (human) inhibition; recombinant PAFAH1B2, FP-rhodamine activity probe, fluorescence polarization; inhibition, % at 3.39 µM; actives 1.2% (n = 340,000);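 active = inhibition above the mean of all tested compounds plus 3 SD, cut at about 24% in these data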
# Target sequence (P68402 whole entry, looked up): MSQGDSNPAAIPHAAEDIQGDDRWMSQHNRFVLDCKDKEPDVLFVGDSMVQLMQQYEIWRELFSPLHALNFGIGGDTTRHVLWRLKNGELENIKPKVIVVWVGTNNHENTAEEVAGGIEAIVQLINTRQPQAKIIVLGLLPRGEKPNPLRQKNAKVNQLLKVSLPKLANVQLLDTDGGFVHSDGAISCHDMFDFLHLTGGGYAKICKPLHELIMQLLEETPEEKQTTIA
# ZTA DNA inh – counter-screen for EBNA-1 inhibitors: inhibitors of Epstein-Barr virus ZTA. actives 0.15% (n = 320,000). P03206. ZTA-DNA binding, fluorescence polarization. inhibition, % at 11 µM. AID 2234; in the data active = inhibition above about 33%
# EBNA-1 inhibitor – blocks EBNA-1 binding to DNA | EBNA-1 DNA binding, fluorescence polarization | inhibition, % at 14.8 µM | actives 0.34% (n = 300,000) | AID 1950; in the data active = inhibition above about 28%
# rCAG bind conf – r(CAG) RNA repeat binding, confirmation; shares compounds with rCAG RNA binder; actives 70% (n = 4,300); inhibition, % at 3 µM; TO-PRO-1 dye displacement fluorescence;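 active = inhibition above a per-plate cutoff, the mean inhibition of sample wells plus 3 SD, cut at about 35% in these data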;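 also: loss of TO-PRO-1 fluorescence as compound displaces dye from 1x1 AA loop RNA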
# DNA CAG counter – disrupts DNA CAG TO-PRO-1 complex, flagging rCAG hits | inhibition, % at 3 µM | d(CAG) DNA oligo TO-PRO-1 dye displacement, fluorescence | actives 94% (n = 4,300) | shares compounds with rCAG RNA binder;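 active = inhibition above its plate's cutoff, the mean test-well inhibition plus 3 SD, cut at about 4.8% in these data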;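 also: hits displace the dye from DNA and so lower well fluorescence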
# Numbers stand for hits; 0 = inactive; - = no result given; ! = not active in a repeat. Shown are actives, neighbours in structure and some others; about 2.9% of the full set was active somewhere.
SMILES,PAFAH2 inh,PAFAH1B3 FP inh,rCAG RNA binder,PAFAH1B2 FP inh,ZTA DNA inh,EBNA-1 inhibitor,rCAG bind conf,DNA CAG counter
CN(C)c1nnnn1-c1ccc(Oc2ncc(C(F)(F)F)cc2Cl)cc1,0,0,0,0,0,0,-,-
CCc1nnc(NS(=O)(=O)c2ccc(NC(=S)NC(=O)/C=C/c3ccc(F)cc3)cc2)s1,0,0,85.3,0,0,0,85.6,59.5
CCOC(=O)C1=C(C)N=c2sc(=Cc3cc(Cl)c(OCC(=O)O)c(Cl)c3)c(=O)n2C1c1cccc(OC)c1 (stereo not drawn),-,-,50.1,-,-,-,85.3,54.2
O=C1OCCC1=COCCCCCOC=C1CCOC1=O,-,-,0,-,-,-,-,-
CCOc1nc2ccccc2nc1NS(=O)(=O)c1ccc(Cl)cc1,0,0,40.2,0,0,0,0,4.6
O=C(CN1C(=O)C2CCCCC2C1=O)Nc1cc([N+](=O)[O-])ccc1F (stereo not drawn),0,0,0,0,0,-,-,-
CC1(C)CCC(C)(C)c2cc(NC(=O)c3ccc(C(=O)O)cc3)ccc21,-,-,53,-,-,-,36,7.5
CC(C)(C)OC(=O)NCc1ccccc1/C=C/S(=O)(=O)NC1CCCC1,-,-,0,-,-,-,-,-
COc1cccc(CCC(=O)Nc2cccc(S(=O)(=O)N3CCCC3)c2)c1OC,0,0,0,0,0,-,-,-
CC1(C(=O)NS(=O)(=O)c2ccccc2Cl)CCN1C(=O)CCc1ccc(Cl)cc1Cl (stereo not drawn),-,-,46.5,-,-,-,36.1,7.3
COc1ccc(OC)c(NC(=O)CNC(=O)Cn2cnc3sc(C)cc3c2=O)c1,0,0,0,0,0,0,-,-
CSc1nc2ccc(NC(=O)NC(=O)c3c(F)cccc3F)cc2s1,0,0,0,0,0,0,-,-
O=C(O)c1cccc(N2C(=O)C3CC=CCC3C2=O)c1 (stereo not drawn),0,0,0,0,0,0,-,-
O=[N+]([O-])c1c(NCCCO)cc(SCc2ccco2)c2nonc12,0,0,47.3,0,0,0,0,0
Cc1cccc(N2C(=O)C(O)=C(C(=O)c3cccs3)C2c2ccc(C(C)C)cc2)n1 (stereo not drawn),0,0,48,0,0,0,39,11
O=C(CSc1nnc(CCCOc2ccc(Cl)cc2Cl)o1)Nc1ccc(C(=O)O)cc1,0,0,41.7,0,0,0,0,5.0
CCCCCCC12C(=Cc3cc4c(cc31)OCCO4)c1cc(OC)c(OC)cc1C(CC(=O)O)N2C(=O)OC (stereo not drawn),-,-,43,-,-,-,35,7.0
COc1ccc(N=C2NC(=O)/C(=C\C=C\c3ccco3)S2)cc1,0,0,44,0,-,-,0,17
Cc1cc(NS(=O)(=O)c2ccc(NC(=O)/C=C/c3ccccc3Cl)cc2)no1,0,0,71.0,0,0,0,56.3,22.5
COc1cc(/C=C2/S/C(=N/S(=O)(=O)c3ccccc3)NC2=O)c([N+](=O)[O-])cc1OC,0,0,78.0,0,0,0,76.7,41.1
CCN(C)C(=O)CNc1nnnn1-c1ccccc1,-,-,0,-,-,-,-,-
O=C(CCCN1C(=O)/C(=C\c2cccs2)SC1=S)Nc1ccc(C(=O)O)cc1,0,0,39,0,0,0,0,7.8
Cc1ccc(NS(=O)(=O)c2ccccc2)c([N+](=O)[O-])c1,0,0,0,0,-,-,-,-
NC1=NC(=Nc2cccc(S(N)(=O)=O)c2)c2ccccc21,0,0,0,0,0,0,-,-
Cc1ccc(S(=O)(=O)Nc2ccccc2NS(=O)(=O)c2ccc(C)cc2)cc1,-,-,71,-,-,-,56,20
SMILES,PAFAH2 inh,PAFAH1B3 FP inh,rCAG RNA binder,PAFAH1B2 FP inh,ZTA DNA inh,EBNA-1 inhibitor,rCAG bind conf,DNA CAG counter
COc1ccc(N2Cc3ccc(C(=O)N/N=C\c4ccc(O)cc4O)cc3C2)cc1,-,-,-,-,0,0,-,-
N=C1/C(=C\c2ccc(-c3cccc(Cl)c3)o2)C(=O)N=C2SC=C(c3ccccc3)N12,0,0,65,0,0,0,66,41
CC1(c2nnnn2Cc2ccccc2)CCCC(=O)N1Cc1cccs1 (stereo not drawn),-,-,0,-,-,-,-,-
CCC1CCCCN1C(=O)c1ccc2nc(Cc3ccc(OC)cc3)oc2c1 (stereo not drawn),0,0,0,0,0,0,-,-
CCOc1cccc(/C=C2\NC(=S)N(c3ccccc3)C2=O)c1O,0,0,38,0,0,0,0,6.2
CC(C)c1ccc(OCC(=O)Nc2cccc(C(=O)Nc3ccccc3C(=O)O)c2)cc1,0,0,82,0,0,0,88,63
Cc1nc2cc(NC(=O)Nc3ccccc3Cl)ccc2n1C,0,0,0,0,0,0,-,-
COC(=O)c1cc(S(=O)(=O)N2CCOCC2)c(Cl)cc1N1CCOCC1,0,0,0,0,0,0,-,-
CC(COc1cccc([N+](=O)[O-])c1)CN1CCC(C(O)(c2ccccc2)c2ccccc2)CC1 (stereo not drawn),-,-,0,-,-,-,-,-
Cc1[nH]n(-c2ccccc2)c(=O)c1C(c1cccc([N+](=O)[O-])c1)c1c(C)[nH]n(-c2ccccc2)c1=O,0,0,67.6,0,0,0,49.9,19.9
Cc1ccc(N2CCN(C(=O)N3CCOCC3)CC2)cc1C,0,0,0,0,0,0,-,-
O=C1NC(=S)S/C1=C\c1cc2ccccc2nc1N1CCCCC1,0,0,37,0,0,0,87,61
CCN1C(=O)/C(=C/c2ccc(OCc3ccc(C(=O)O)cc3)c(Cl)c2)NC1=S,0,0,57,0,0,0,51,16
O=C(CSc1nc2cc(C(=O)O)ccc2c(=O)n1-c1ccc(F)cc1)Nc1ccc(F)c(F)c1F,0,0,38.6,0,0,0,0,0
Cc1ccc2c(C)c(C(=O)Nc3ccc(S(=O)(=O)Nc4onc(C)c4C)cc3)oc2c1,0,0,79,0,0,0,74,40
O=C(NCCc1c[nH]c2ccccc12)OCc1cn(Cc2ccccc2C(F)(F)F)nn1,-,-,0,-,-,-,-,-
CC(C)Sc1nsc2nc(=O)c(/C=C3\C=Nc4ccccc43)c(N)n12,0,0,44,0,0,0,79,44
COc1ccc(N2CCN(c3nc4ccccc4nc3NS(=O)(=O)c3ccccc3)CC2)cc1,0,0,57.0,0,0,0,62.1,24.2
O=C(O)CCCC(=O)Nc1cccc(C(=O)Nc2ccccc2C(=O)O)c1,0,0,0,0,0,0,-,-
CCCc1cc2c(cc1NC(=O)c1ccc(C(C)(C)C)cc1)OCO2,0,0,0,0,0,0,-,-
CCc1nnc(NS(=O)(=O)c2ccc(N/C=C\C(=O)c3ccc(C)cc3)cc2)s1,0,0,55,0,0,0,72,39
CCOC(=O)c1ccc(N2C(=O)CC(NC3CCN(C(=O)c4cccc(Cl)c4)CC3)C2=O)cc1 (stereo not drawn),-,-,-,-,0,0,-,-
CCOc1ccc(-n2c(SCC(=O)Nc3ccc(Oc4ccccc4)cc3)nnc2-c2ccncc2)cc1,-,-,0,-,-,-,-,-
Fc1ccc(NC(=S)N2CCc3ccccc3C2)c(F)c1,0,0,0,0,0,0,-,-

# Screening results as filed in PubChem.
